Data as given in the supplement of paper PMC8866396.
± gives the standard deviation of the averaged measurements.

System: IL-6-GFP PC-9
Assay: cell viability (CCK-8 OD) relative to DMSO control (fraction of control); higher = more viable cells
Conditions: compound concentration: 10 uM; treatment time: 48 h
Summary of the method: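 A purchased 510-compound library was screened at a final 10 μM for 48 h against PC-9 and PC-9GR lung cancer cells overexpressing IL-6-GFP via a lentiviral construct, seeded at 3000 cells/well in 96-well plates. GFP imaging was done on a parallel plate set. For viability, CCK-8 absorbance was recorded and each well's optical density was divided by that of the vehicle control well. There were two independent replicates.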

Which cell viability does the source give for `COc1ccnc(CS(=O)c2nc3ccc(-n4cccc4)cc3[nH]2)c1C` (configuration not stated) [Ilaprazole] here?
The cell viability was 1.29 ± 0.23.

`O=C(CCCc1ccccc1)[O][Na]` [Sodium Phenylbutyrate] was tested. Which cell viability did it give?
Its cell viability is 0.0369 ± 0.035.

With `Cc1nc(Nc2ccc(F)cc2)nc(N2CCc3ccccc3C2C)c1C.Cl` (configuration not stated) [Revaprazan Hydrochloride] as the molecule, how does the cell viability read?
The cell viability was 1.14 ± 0.043.

`CO/N=C(\C(=O)NC1C(=O)N2C(C(=O)OCOC(=O)C(C)(C)C)=C(C)CSC12)c1csc(N)n1.Cl` (configuration not stated) [Cefetamet pivoxil hydrochloride] was tested. Which cell viability did it give?
Its cell viability is 1.14 ± 0.056.

Which cell viability does the source give for `CC(=O)OCC1OC(n2ccc(=O)[nH]c2=O)C(OC(C)=O)C1OC(C)=O` (configuration not stated) [uridine triacetate] here?
Its cell viability is 1.175 ± 0.0034.

With `COC(=O)C(Cc1ccccc1)NC(=O)C(N)CC(=O)O` (configuration not stated) [Aspartame] as the molecule, how does the cell viability read?
Its cell viability is 0.819 ± 0.06.

How did the cell viability turn out when `CC(CN1c2ccccc2Sc2ccccc21)N(C)C.Cl` (configuration not stated) [Promethazine HCl] was run?
The cell viability was 1.05 ± 0.051.

With `COC1CC2CCC(C)C(O)(O2)C(=O)C(=O)N2CCCCC2C(=O)OC(C(C)CC2CCC(OCCO)C(OC)C2)CC(=O)C(C)/C=C(\C)C(O)C(OC)C(=O)C(C)CC(C)/C=C/C=C/C=C/1C` (configuration not stated) [Everolimus (RAD001)] as the molecule, how does the cell viability read?
Its cell viability is 0.66 ± 0.29.

How did the cell viability turn out when `Cc1nc(-c2ccc(OCC(C)C)c(C#N)c2)sc1C(=O)O` [Febuxostat] was run?
The cell viability was 1.12 ± 0.27.

With `O=C(O)COc1nn(Cc2ccccc2)c2ccccc12` [Bendazac] as the molecule, how does the cell viability read?
The cell viability was 1.14 ± 0.11.

`Cc1cc(C(C)(C)C)cc(C)c1CC1=NCCN1` [Xylometazoline] was tested. Which cell viability did it give?
The cell viability was 1.08 ± 0.14.

For `CC(C)C(=O)OCC(=O)C12OC(C3CCCCC3)OC1CC1C3CCC4=CC(=O)C=CC4(C)C3C(O)CC12C` (configuration not stated) [Ciclesonide], which cell viability is on record?
The cell viability was 0.894 ± 0.16.

Which cell viability does the source give for `CC(=O)OC1(C(C)=O)CCC2C3C=C(C)C4=CC(=O)CCC4(C)C3CCC21C` (configuration not stated) [Megestrol Acetate] here?
Its cell viability is 1.13 ± 0.1.

`COc1nc(N)nc2c1ncn2C1OC(CO)C(O)C1O` (configuration not stated) [Nelarabine] was tested. Which cell viability did it give?
The cell viability was 0.758 ± 0.029.

How did the cell viability turn out when `CC(=O)OC1(C(C)=O)CCC2C3C=C(Cl)C4=CC(=O)C5CC5C4(C)C3CCC21C` (configuration not stated) [Cyproterone Acetate] was run?
The cell viability was 1.2 ± 0.092.

For `Cc1oncc1C(=O)Nc1ccc(C(F)(F)F)cc1` [Leflunomide], which cell viability is on record?
The cell viability was 0.683 ± 0.21.

With `CC(C)(O)c1ccccc1CCC(SCC1(CC(=O)O)CC1)c1cccc(/C=C/c2ccc3ccc(Cl)cc3n2)c1` (configuration not stated) [Montelukast] as the molecule, how does the cell viability read?
The cell viability was 0.934 ± 0.32.

How did the cell viability turn out when `CN1CCC(=C2c3ccccc3C=Cc3ccccc32)CC1.Cl` [Cyproheptadine hydrochloride] was run?
Its cell viability is 1.07 ± 0.17.

For `CS(=O)(=O)c1ccc(C(=O)Nc2ccc(Cl)c(-c3ccccn3)c2)c(Cl)c1` [Vismodegib (GDC-0449)], which cell viability is on record?
Its cell viability is 0.311 ± 0.32.

`COC(=O)CC(O)(CCCC(C)(C)O)C(=O)OC1C(OC)=CC23CCCN2CCc2cc4c(cc2C13)OCO4` (configuration not stated) [Homoharringtonine] was tested. Which cell viability did it give?
The cell viability was 0.358 ± 0.042.

`CNC(=O)c1cc(Oc2ccc(NC(=O)Nc3ccc(Cl)c(C(F)(F)F)c3)c(F)c2)ccn1.O` [Regorafenib Monohydrate] was tested. Which cell viability did it give?
Its cell viability is 0.21 ± 0.28.

`Nc1ccc(O)c(C(=O)O)c1` [Mesalamine] was tested. Which cell viability did it give?
Its cell viability is 1.06 ± 0.072.

With `COc1cccc2c1C(=O)c1c(O)c3c(c(O)c1C2=O)CC(O)(C(C)=O)CC3OC1CC(N)C(O)C(C)O1.Cl` (configuration not stated) [Daunorubicin HCl] as the molecule, how does the cell viability read?
Its cell viability is 0.0966 ± 0.039.

With `CN(C)c1nc(N(C)C)nc(N(C)C)n1` [Altretamine] as the molecule, how does the cell viability read?
The cell viability was 1.06 ± 0.036.

How did the cell viability turn out when `CCS(=O)(=O)N1CC(CC#N)(n2cc(-c3ncnc4[nH]ccc34)cn2)C1.O=P(O)(O)O` [Baricitinib phosphate] was run?
The cell viability was 1.0937 ± 7.8e-05.

For `Cc1ccc(C(C)C)c(O)c1` [Thymol], which cell viability is on record?
The cell viability was 1.08 ± 0.2.

How did the cell viability turn out when `C=C(NC(=O)C(=C)NC(=O)c1csc(C2=NC3c4csc(n4)C4NC(=O)c5csc(n5)C(C(C)(O)C(C)O)NC(=O)C5CSC(=N5)/C(=C/C)NC(=O)C(C(C)O)NC(=O)c5csc(n5)C3(CC2)NC(=O)C(C)NC(=O)C(=C)NC(=O)C(C)NC(=O)C(C(C)CC)NC2C=Cc3c(C(C)O)cc(nc3C2O)C(=O)OC4C)n1)C(N)=O` (configuration not stated) [Thiostrepton] was run?
The cell viability was 0.412 ± 0.15.
